PubChem BioAssay
The source made the active and inactive calls.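 How the source made its calls, unless noted: active means visually confirmed hit in the image check and inhibition above 20%; inconclusive means visually confirmed hit but inhibition not above 20%; inactive means no visual hit in the image check.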

Legend:
[1] = inhibitors of TNFa-induced NFkB p65 translocation, primary screen, imaging, HUVEC, MLSMR starter and 10KST1 sets (AID 438;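 active means inhibition above 20% together with a positive visual image hit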;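 further: compound added about 3h40 before a 20 min TNFalpha stimulation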;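 on inhibition: signal is the nuclear over cytoplasmic p65 intensity ratio per well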); details: HUVEC TNFa-induced p65 nuclear translocation; cell count: measured here: nuclei count (cytotoxicity indicator), at 2.08 µM; inhibition: at 2 µM, stronger effect = higher value, 0% TNFa-plus-vehicle, 100% no-TNFa wells
[2] = reduction of polyQ htt aggregates in cells – imaging, exon1htt(103Q)mCFP cells, high-content imaging, primary screen (AID 483;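 active means visual image review flags a hit and inhibition of aggregation exceeds 20%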;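 further: compound exposure lasted 3 days before fixation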;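 on nuclei count: percent of the per-plate median nuclei count of sample wells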); details: exon1htt(103Q)mCFP cell line, aggregate imaging, at 2 µM; inhibition of aggregation: stronger effect = higher value; nuclei count: measured here: cell count, toxicity
[3] = endothelial E-selectin expression blockers – imaging, HUVEC, immunofluorescence, MLSMR starter and 10KST1 sets, primary screen (AID 487); details: HUVEC TNFalpha-induced E-selectin immunofluorescence imaging, at 2 µM; inhibition: stronger effect = higher value; nuclei count: measured here: cell number, toxicity;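 on inhibition: signal is fraction of cell area covered by stained E-selectin grains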;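 on nuclei count: 100% = median nuclei count of all wells on the same plate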
[4] = biological target: Voltage-gated potassium channel subunit beta-2 (Rattus norvegicus) (UniProt P62483); experiment: inhibitors of rat Kvbeta2 reductase activity – biochemical, NADPH fluorescence, primary screen (AID 622;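 active means fluorescence slope higher than the sample average by over 3 SD, cut at about -0.22 in these data, passing the limit was not always enough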;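 further: slope of raw intensity against log time taken from 70 to 1610 s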); details: recombinant KvBeta, 4-cyanobenzaldehyde reduction, at 10 µM, stronger effect = higher value
[5] = biological target: Voltage-gated potassium channel subunit beta-2 (Rattus norvegicus) (UniProt P62483); experiment: enhancers of rat Kvbeta2 NADPH turnover – biochemical, NADPH fluorescence, primary screen (AID 623;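 active means NADPH fluorescence slope more negative than the mean of all samples by about 3 SD, 99.7% confidence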;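 further: fluorescence intensity change per second fitted from 20 to 320 s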); details: Recombinant KvBeta, NADPH fluorescence decrease slope, 10 min; at 10 µM; stronger effect = lower value
[6] = biological target: Alpha-2C adrenergic receptor (Homo sapiens) (UniProt P18825); experiment: compounds altering alpha2C-coupled GIRK flux – cell-based, HEK293 alpha2C/GIRK1/2, thallium flux, primary screen (AID 624;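 active means fluorescence slope after compound addition differing from the mean of all screened samples at 99.7% confidence, in either direction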;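 further: slope of fluorescence ratio to pre-addition baseline per second over 15 to 24 s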); details: thallium flux BTC fluorescence, at 10 µM, actives lie on both sides
[7] = blockers of RIG-like receptor reporter activation – cell-based, Sendai virus stimulus, luciferase, 10K MLSCN set, TLR/RLR signaling modifier project, primary screen (AID 602276;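 active means inhibition at or above 50% at 10 µM; inactive means inhibition below 50%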;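 further: firefly luciferase from ISG56 promoter only with Renilla not read in this screen; 0% = Sendai virus plus DMSO and 100% = medium plus DMSO without virus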); details: HEK293 RL24 IRF3 luciferase reporter, at 10 µM, stronger effect = higher value
[8] = TLR3 IRF3 reporter activation blockers – cell-based, poly I:C stimulus, luciferase, 10K MLSCN set, primary screen (AID 602277;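 active means inhibition of the reporter signal at or above 50%; inactive means inhibition below 50%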); details: HEK293-TLR3 RL24 IRF3 luciferase reporter, at 10 µM, stronger effect = higher value

Chain of Voltage-gated potassium channel subunit beta-2 (Rattus norvegicus) (P62483 whole entry, looked up): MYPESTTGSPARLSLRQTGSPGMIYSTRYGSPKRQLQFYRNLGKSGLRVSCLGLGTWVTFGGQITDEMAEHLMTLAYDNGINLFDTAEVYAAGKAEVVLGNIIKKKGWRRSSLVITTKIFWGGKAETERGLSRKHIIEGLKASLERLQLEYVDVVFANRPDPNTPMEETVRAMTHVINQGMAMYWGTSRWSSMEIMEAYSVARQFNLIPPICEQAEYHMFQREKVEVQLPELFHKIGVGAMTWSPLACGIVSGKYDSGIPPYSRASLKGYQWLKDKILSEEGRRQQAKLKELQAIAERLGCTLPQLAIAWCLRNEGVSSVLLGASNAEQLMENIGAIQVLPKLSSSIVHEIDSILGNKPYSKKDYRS
Chain of Alpha-2C adrenergic receptor (Homo sapiens) (P18825 whole entry, looked up): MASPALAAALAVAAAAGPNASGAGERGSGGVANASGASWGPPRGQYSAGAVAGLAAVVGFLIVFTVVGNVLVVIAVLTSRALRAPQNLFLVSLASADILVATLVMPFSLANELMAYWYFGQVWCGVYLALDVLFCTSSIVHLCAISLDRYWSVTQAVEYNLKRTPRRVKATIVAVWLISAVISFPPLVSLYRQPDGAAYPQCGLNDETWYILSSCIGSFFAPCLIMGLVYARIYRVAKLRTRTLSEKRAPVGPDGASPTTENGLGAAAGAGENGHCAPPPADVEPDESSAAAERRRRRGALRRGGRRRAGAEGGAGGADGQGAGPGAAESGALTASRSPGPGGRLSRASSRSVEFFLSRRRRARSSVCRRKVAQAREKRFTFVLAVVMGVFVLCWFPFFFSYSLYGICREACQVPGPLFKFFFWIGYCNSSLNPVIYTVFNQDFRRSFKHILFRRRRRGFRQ

SMILES	cell count [1]	inhibition [1]	inhibition of aggregation [2]	nuclei count [2]	inhibition [3]	nuclei count [3]	fluorescence slope [4]	NADPH fluorescence slope [5]	slope [6]	inhibition [7]	inhibition [8]
Cc1[nH]c2ccccc2c1Cc1nnc(SCC(=O)NCc2ccco2)o1	428	-7.7% (inactive)	12.9% (inactive)	83.4%	-24.9% (inactive)	87%	-0.436 (inactive)	1.9e-05 (inactive)	0.0061 (inactive)	-11.7% (inactive)	-28.3% (inactive)
CCCCC(=O)NCCc1ccc(S(N)(=O)=O)cc1	555	10.7% (inactive)	1.1% (inactive)	101%	-35% (inactive)	88.9%	-0.412 (inactive)	-5.1e-05 (inactive)	0.0057 (inactive)	3.38% (inactive)	10.4% (inactive)
O=c1c2[nH]c3ccccc3c2ncn1CCCn1ccnc1	717	-0.2% (inactive)	-4.9% (inactive)	99.9%	-21.4% (inactive)	111%	-0.42 (inactive)	3.1e-06 (inactive)	0.00409 (inactive)	26.3% (inactive)	50.7% (active)
CCc1nnc(NC(=O)CSc2nnc(-c3ccc(OC)cc3)n2C)s1	648	14.3% (inactive)	21.9% (inactive)	66.3%	5.4% (inactive)	112%	-0.609 (inactive)	-3e-05 (inactive)	0.00434 (inactive)	12.5% (inactive)	20.1% (inactive)
CC(O)c1c(OCc2ccccc2)ncnc1OCc1ccccc1 (centres undefined)	426	0.5% (inactive)	-7.1% (inactive)	65.7%	-36.1% (inactive)	115%	-0.44 (inactive)	-0.000123 (inactive)	0.00502 (inactive)	10.6% (inactive)	20.8% (inactive)
COc1ccc(NC(=O)c2cc(C)on2)cc1OC	377	3.7% (inactive)	-26.4% (inactive)	111%	22.1% (inactive)	106%	-0.624 (inactive)	-3.2e-06 (inactive)	0.00386 (inactive)	6.93% (inactive)	-8.62% (inactive)
Cc1ccccc1NC(=O)NCCCN1CCN(C2CCCCC2)CC1	411	-1.8% (inactive)	8.9% (inactive)	81.8%	-119% (inactive)	108%	-0.61 (inactive)	2.5e-06 (inactive)	0.00551 (inactive)	3.03% (inactive)	13% (inactive)
Cc1ccnc(NC(=O)C2CCC(CNc3c(N4CCCC4)c(=O)c3=O)CC2)c1 (centres undefined)	544	4.4% (inactive)	-2.5% (inactive)	113%	-31.3% (inactive)	98.8%	-0.598 (inactive)	-2.9e-05 (inactive)	0.00671 (inactive)	4.3% (inactive)	18.4% (inactive)
Cc1cccc(NC(=O)C2CCCN(C(=O)Nc3ccccc3)C2)c1C (centres undefined)	599	-28.6% (inactive)	-9.1% (inactive)	87.8%	-9.2% (inactive)	85.7%	-0.573 (inactive)	4.6e-05 (inactive)	0.00746 (inactive)	4% (inactive)	-12% (inactive)
